# Compound activity as filed in PubChem.
# This is a sample that favours compounds with a hit; in the whole collection about 7% have one here.
# ATXN viability: Viability Counterscreen for Primary qHTS for Inhibitors of ATXN expression | S2 cells (HEK-293 line with an ATXN2-luciferase reporter) viability, CellTiter-Fluor protease fluorescence, 24 h | Potency, µM (titrated, usually from 56.7 µM), usual class: cytotoxic | 400,000 compounds, 0.49% hits | AID 651635, 2014; also: nearly all actives have a fitted effect of over 40% in size
# IL-1B inflam inh: qHTS for Inhibitors of Inflammasome Signaling: IL-1-beta AlphaLISA Primary Screen; THP-1 LPS/ATP IL-1B secretion, AlphaLISA, 16 h; active compounds read low; activity change, % at 57.5 µM; 360,000 compounds, 4.7% hits; in the data active = activity change below about -50%; inconclusive = mostly about -30% to -49%
#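 THP-1 cells pretreated 1 hr with compounds (up to 57.5 uM final), then stimulated with LPS (250 ng/mL final) plus ATP (1.25 mM final); secreted IL-1B measured by AlphaLISA after 16 hr, decreased signal indicating inhibition.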
# D3 ag: qHTS of D3 Dopamine Receptor Agonist: qHTS. max activation, %. 410,000 compounds, 0.58% hits. AID 652048, 2013. D3R DiscoveRx beta-arrestin cells, luminescence, 90 min; in the data active = max activation above about 30%
# Target sequence (P35462 whole entry, looked up): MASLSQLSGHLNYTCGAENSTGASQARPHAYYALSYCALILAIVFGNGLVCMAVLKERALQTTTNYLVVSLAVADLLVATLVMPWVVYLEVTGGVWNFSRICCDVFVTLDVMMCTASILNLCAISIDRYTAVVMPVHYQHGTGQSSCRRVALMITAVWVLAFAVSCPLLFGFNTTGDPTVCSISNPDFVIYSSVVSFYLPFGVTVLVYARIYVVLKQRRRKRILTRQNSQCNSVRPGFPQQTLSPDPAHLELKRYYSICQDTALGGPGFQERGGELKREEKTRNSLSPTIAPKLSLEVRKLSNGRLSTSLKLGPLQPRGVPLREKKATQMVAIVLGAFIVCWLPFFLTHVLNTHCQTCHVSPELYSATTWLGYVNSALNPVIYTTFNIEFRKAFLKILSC
#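 Agonist mode: compounds and dopamine controls were applied to plated cells for 90 min at 37 degrees C after an overnight attachment at 1500 cells/well. Luminescent read-out followed 30 - 60 minutes at room temperature with DiscoveRx detection reagent.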
# Integrin act MD: qHTS for Activators of Integrin-Mediated Alleviation for Muscular Dystrophy. alpha7betagal myoblasts, beta-gal FDG fluorescence, 48 h. Potency, µM (doses to about 38.3 µM), most hits filed as activators. 350,000 compounds, 0.064% hits. AID 624291, 2012; also: nearly all actives have a fitted effect of over 60% in size
#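 Alpha7betagal+/- myoblasts (passage 13) were plated 16-24 hr, then exposed to compounds (1:260 dilution of DMSO stock) for 48 hours at 37C. After MPER lysis, β-galactosidase reporter activity was read as FDG fluorescence (ex 480/em 540) after 30 minutes.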
# D3 antag: qHTS of D3 Dopamine Receptor Antagonist: qHTS. max response, negative = inhibition, %. AID 652054, 2013. D3R cells, DiscoveRx beta-arrestin luminescence, antagonist mode; active compounds read low. 360,000 compounds, 2.5% hits. D(3) dopamine receptor (Homo sapiens), P35462; in the data active = max response below about -50%; inconclusive = no clear call, values can overlap the other calls
#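 Cells plated overnight at 1500 cells/well, then exposed to library compounds with dopamine controls for 90 minutes at 37 degrees C. DiscoveRx reagent added for 30–60 minutes at room temperature; luminescence read, quantitative HTS format.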
# ATXN2 expr inh: Primary qHTS for Inhibitors of ATXN expression | HEK-293 ATXN2-luciferase reporter, luminescence, 24 h | Potency, µM (top dose mostly 57 µM), hits mostly inhibitors | 360,000 compounds, 0.72% hits; also: nearly all actives have a fitted effect of over 55% in size
#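 ATXN2-luciferase reporter cells (luciferase flanked by upstream and downstream ATXN2 gene portions) were treated 24 h at 37 °C with compounds at up to 57 uM. SteadyGlo luminescence gave expression; GF-AFC fluorescence gave viability.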
# Hits are given with their value; i = inactive; ? = inconclusive; nt = no result given; [ ] = another dose, or the depositor's remark. Unless noted, calls follow the shape of the dose curve; as a rule, active = well fitted curve in the direction sought with a large enough effect; inconclusive = small, poorly fitted or top-dose-only effect, or another doubt; inactive = no such curve, though single readings can be large; an effect the other way counts as inactive or inconclusive.
SMILES,ATXN viability,IL-1B inflam inh,D3 ag,Integrin act MD,D3 antag,ATXN2 expr inh
COc1ccc(C(C(=O)NC2CCCC2)N(CCCO)C(=O)c2snc(C(N)=O)c2N)cc1 (centres undefined),i,i,i,i,i,i
COc1ccc(OC)c(/C=C/C(=O)N2CCCc3ccccc32)c1,i,-77,i,i,i,i
O=C(CSc1cc([N+](=O)[O-])cc(S(=O)(=O)Cc2ccccc2)c1)NC1CC1,i,i,i,i,i,i
COc1cccc(-c2cccc(-c3nc(C(=O)Nc4ccc(-c5ccccc5)cc4)cc4c3[C@H](CCO)N(S(=O)C(C)(C)C)C4)c2)c1 (some centres undefined),i,?,i,nt,i,?
COc1ccc(N2CCN(C(C)C(=O)N(C)Cc3ccccc3)CC2)cc1 (centres undefined),?,i,i,i,i,i
C(=C\c1ccccc1)/CN1CCN(C(c2ccccc2)c2nnnn2-c2ccc3c(c2)OCCO3)CC1 (centres undefined),?,i,i,nt,-75,i
Fc1ccc(F)c(NC2=NCCCCC2)c1,i,i,i,i,i,i
Cc1ccccc1CS(=O)(=O)CCC(=O)NCCN1CCN(c2cccc(Cl)c2)CC1,i,?,i,i,-54.0,i
Cc1ccnc(SCc2cc(=O)c(OC(=O)c3cc([N+](=O)[O-])ccc3Cl)co2)n1,i,i,i,i,i,i
CCOn1c(=O)c(=O)n(OC)c2ccccc21,i,i,i,i,i,nt
CCOc1ccc(CN2CCN(CCCc3ccccc3)CC2CCO)cc1 (centres undefined),i,-52,i,i,i,i
COc1ccc(NS(=O)(=O)c2cccc(C(=O)NCC(c3ccccc3)N(C)C)c2)cc1 (centres undefined),i,i,i,i,?,i
O=C(Nc1nnc(-c2ccc(Cl)s2)o1)C1CCCCC1,i,i,i,i,i,i
CCOc1ccc(CCN2C(=O)C(=O)N([C@@H](CC(C)C)CN3CCC[C@H]3CN3C(=O)C(=O)NC[C@@H]3Cc3ccc(O)cc3)C[C@@H]2Cc2ccccc2)cc1,?,i,i,nt,i,i
COCC(C)n1c(C)cc(C(=O)COC(=O)CCc2nc3ccccc3c(=O)[nH]2)c1C (centres undefined),i,i,i,i,i,i[2.22 µM]
COc1ccc(OCc2cccc(C(=O)NN)c2)cc1,i,i,i,i,i,2.2µM
CCCCCCC(=O)Nc1ccc(C(=O)N/N=C/c2cccnc2)cc1,i,i,i,i,i,i
Cc1nn(C)cc1C(=O)/C=C/c1ccc([N+](=O)[O-])cc1,i,-99.0,i,i,?,i
O=C1OC(/C(=C\Nc2ccc(F)cc2F)[N+](=O)[O-])c2ccccc21 (centres undefined),i,-97.5,i,i,i,i[11.3 µM]
CCN1CCN(C(=O)C2CCN(Cc3nc(-c4cccc(Cl)c4)oc3C)CC2)CC1,i,?,i,i,-74.3,i
CCN(CC)CCCNc1ccc(-c2nnc(-c3ccc(OCC(C)C)cc3)o2)cn1,i,-51,i,i,i,i
CC(/C=N/NC(=S)Nc1cccc(S(=O)(=O)N(C)C)c1)c1ccccc1 (centres undefined),i,i,i,i,i,i
O=c1ccn(Cc2ccccc2)c(=O)n1Cc1ccccc1,i,i,i,i,-50,i
COc1ccc(/C=C2\SC(=O)NC2=S)cc1OC,?,-73.7,i,i,i,i
Nc1c(Cl)ncnc1N/N=C/c1ccnc2ccccc12,?,i,i,i,i,i
SMILES,ATXN viability,IL-1B inflam inh,D3 ag,Integrin act MD,D3 antag,ATXN2 expr inh
COc1ccnc(Oc2ccc(F)cc2)c1C(=O)N/C=N/OCc1ccc(F)cc1Cl,i,-64.5,i,i,i,i
CCN(CC)C(=O)N1CCN(S(=O)(=O)c2ccccc2)CC1,i,i,i,i,i,i
O=C(Nc1ccccc1NC(=O)c1c(F)c(F)c(F)c(F)c1F)c1c(F)c(F)c(F)c(F)c1F,?,-108,i,i,i,i
COc1ccc2oc(=O)c(-c3csc(Nc4ccc(O)cc4)n3)cc2c1,?,-91,i,i,i,i
C=CCCC1CN(CCCC)S(=O)(=O)c2c(F)cccc2O1 (centres undefined),i,i,35,i,i,i
Cc1cccc(Oc2nc3ccccn3c(=O)c2/C=C(\C#N)C(=O)NC2CCS(=O)(=O)C2)c1C (centres undefined),i,-99.3,i,i,i,i
COc1ccccc1OCc1ccc(C(=O)Nc2ccccc2)cc1,nt,i,i,?,i,nt
Oc1c(C(c2ccccn2)N2CCC(Cc3ccccc3)CC2)cc(Cl)c2cccnc12 (centres undefined),nt,-106,i,i,-112,?
CCN(CC)CCOC(c1ccccc1)c1ccc(C)cc1 (centres undefined),i,?,i,i,i,i
OCC1(Cc2ccc(Cl)cc2)CCN(Cc2ccc(F)c(F)c2)CC1,i,?,i,i,?,i
O=C1C=C(c2ccc3c(c2)oc2ccccc23)C[C@@H](c2ccc3c(c2)OCO3)C1,i,i,i,i,i,i
c1ccc(OCCN2CCN(Cc3nc(-c4ccc5c(c4)OCO5)no3)CC2)cc1,i,i,73,i,?,i
COc1cc(-c2nc(C(=O)NC3CCCCC3)cc3c2[nH]c2ccccc23)cc(OC)c1OC,?,?,i,i,i,i
Cc1cccc(OCCC(=O)Nc2ccc(F)c(Cl)c2)c1,i,-84.1,i,i,i,i
Nc1ccccc1SSc1ccccc1N,?,-97,i,i,i,nt
[O-][n+]1c2c(c3c4non(O)c4ccc31)CCCC2,i,-61,i,i,i,i
COc1cc2oc(=O)cc(CN3CCN(c4ccccc4OC)CC3)c2cc1Cl,i,i,i,nt,-50.0,i
O=C(c1cc(C2CCCCN2C(=O)CCCc2ccccc2)on1)N1CCOCC1 (centres undefined),i,i,i,nt,-51,i
Cc1c(C#N)c(NC(=O)CCl)n(Cc2cccs2)c1C,nt,-105,i,i,i,?
CCOC(=O)NC1CCc2cc(OC)c(OC)c(OC)c2-c2ccc(SC)c(=O)cc21 (centres undefined),?,i,i,i,i,i
CCOC(=O)N1CCN(C(=O)Cn2ncc3c2-c2ccccc2OC3)CC1,i,i,i,i,i,i
OCC1(Cc2ccccc2)CCN(Cc2cnc(-c3ccc(Cl)cc3)nc2)CC1,i,-94.1,i,i,i,i
Clc1cccc(OCCCCCN2CCOCC2)c1,i,i,i,i,?,i
